{"source": "PubChem BioAssay (NCI)", "note": "This is part of a sample that, as a whole, favours compounds with a hit. Of some 79,000 tested, about 15% had one in any assay. A number with no mark means an inactive call. Calls of active or inactive are those of the source. Cut-off read from the data, not from the text of the source: active = growth inhibition above about 70%; inactive = the rest. Where a SMILES comes first, the peptide text is derived from it. The star is where a group is joined. Boc = CC(C)(C)OC(=O)*"}
{"test": "NCI Yeast Anticancer Drug Screen. Data for the rad50 strain (AID 155);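 note: 0% = growth of vehicle-only cultures of the same strain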", "settings": "S. cerevisiae rad50 strain growth inhibition; at 50.0 µM; active compounds read high", "summary_of_the_method": "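Vehicle-treated cultures provide the reference for the growth inhibition reported for compound-exposed, repair-deficient yeast.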"}
{"smiles": "CC(=O)CC(=O)Nc1cccc(O)c1", "growth inhibition": "-15%"}
{"smiles": "Nc1ccc(S(=O)(=O)N(CCO)CCO)cc1", "growth inhibition": "-2.65%"}
{"smiles": "CCOP(=O)(OCC)C(Cc1cn(S(=O)(=O)c2ccc(C)cc2)cn1)C(=O)O", "note": "(stereo not given)", "growth inhibition": "-14.2%"}
{"smiles": "Cc1ncc(CSC(=N)N)n1Cc1ccccc1", "growth inhibition": "-33.6%"}
{"smiles": "CC(C)(Nc1nc2c(ncn2C2OC(CO)C(O)C2O)c(=O)[nH]1)P(=O)(O)O", "note": "(stereo not given)", "growth inhibition": "4.4%"}
{"smiles": "O=C(O)c1c(Br)c(Br)c(Br)c(Br)c1C1c2ccc(O)cc2Oc2cc(O)ccc21", "growth inhibition": "20.4%"}
{"smiles": "Cc1cccc2c1Oc1ccccc1C2N1C(=O)/C(=C/c2ccc(Cl)c(Cl)c2)SC1=S", "note": "(stereo not given)", "growth inhibition": "-3.8%"}
{"smiles": "Cc1cc2c(C)n(Cc3ccc(Cl)cc3Cl)nc2c(C#N)c1C", "growth inhibition": "-11.2%"}
{"smiles": "ClC1=C(Cl)C2(Cl)C3C(CC4C3C3(Cl)C(Cl)=C(Cl)C4(Cl)C3(Cl)Cl)C1(Cl)C2(Cl)Cl", "note": "(stereo not given)", "growth inhibition": "-7.65%"}
{"smiles": "Cc1ccc(CCCC(=O)O)cc1C", "growth inhibition": "-21.6%"}
{"smiles": "C(=C\\CSc1ccccn1)/CSc1ccccn1", "growth inhibition": "50%"}
{"smiles": "Fc1ccc(CC(F)F)cc1", "growth inhibition": "-2.55%"}
{"smiles": "CC(=O)OC1/C=C(\\C)C(OC(C)=O)C/C=C(/C)CCC2C(/C=C/C1=O)C2(C)C", "note": "(stereo not given)", "growth inhibition": "78.9% (active)"}
{"smiles": "c1cc2nc(c1)CSCCCCCCCCSC2", "growth inhibition": "-3.25%"}
{"smiles": "COc1c(C)c(C)c(Br)c(C)c1C", "growth inhibition": "6.35%"}
{"smiles": "C=C(CN(C)C)C1(c2ccccc2)CC2(CCCC2)C(=O)O1", "note": "(stereo not given)", "growth inhibition": "24.2%"}
{"smiles": "Cc1ccc(-c2nc3ccccc3cc2N)cc1", "growth inhibition": "5.85%"}
{"smiles": "Cc1cccc(N=Nc2c(C)nc(N)nc2C)c1C", "growth inhibition": "4.35%"}
{"smiles": "CCC1(O)CC2CN(CCc3c([nH]c4ccccc34)C(C(=O)OC)(c3cc4c(cc3OC)N(C)C3C(O)(C(N)=O)C(O)C5(CC)C=CCN6CCC43C65)C2)C1", "note": "(stereo not given) (tested in a mixture with another compound)", "growth inhibition": "-2.3%"}
{"smiles": "Nc1nc(N)nc(C2CC3C=CC2C3)n1", "note": "(stereo not given)", "growth inhibition": "-1.55%"}
{"smiles": "COc1ccccc1/C=N/NC(=O)CCCCCCCCC(=O)N/N=C/c1ccccc1OC", "growth inhibition": "0.95%"}
{"smiles": "Nc1ccc2c(c1)C(=O)N(OS(=O)(=O)c1ccccc1)C2=O", "growth inhibition": "55%"}
{"smiles": "O=C(C[n+]1csc2ccccc21)c1ccc(-c2ccccc2)cc1", "growth inhibition": "18.1%"}
{"smiles": "CN1C(=O)N/C(=C\\c2ccc(S(=O)(=O)N/N=C\\C(O)C(O)C(O)CO)cc2)C1=O", "note": "(stereo not given)", "growth inhibition": "-25.4%"}
{"smiles": "Clc1ccc2c(Cl)ncnc2c1I", "growth inhibition": "-2.5%"}
{"smiles": "CCCCn1[nH]c(=O)ccc1=O", "growth inhibition": "16.9%"}
{"smiles": "CCCCCCCCC(=O)OCC(=O)c1ccc(-c2ccccc2)cc1", "growth inhibition": "10.8%"}
{"smiles": "CC(C)(C)C([O-])=C1C(=O)c2ccccc2C1=O.CC(C)(C)C([O-])=C1C(=O)c2ccccc2C1=O.CC[O-].CC[O-].[Ti+4]", "growth inhibition": "20.1%"}
{"smiles": "Cc1cc([N+](=O)[O-])c(Cl)cc1Cl", "growth inhibition": "-22.8%"}
{"smiles": "CC12CCC(CC1)C(C)(C)N=C(N)S2", "growth inhibition": "-3.1%"}
{"smiles": "Clc1ccc(N=Cc2ccc(C=Nc3ccc(Cl)c(Cl)c3)cc2)cc1Cl", "growth inhibition": "-7.7%"}
{"smiles": "CCCC(=O)Oc1cccc(C)c1", "growth inhibition": "15.7%"}
{"smiles": "CCCCCCCCCCCC(=O)NC(=S)Nc1cc(OC)ccc1OC", "growth inhibition": "-17.9%"}
{"smiles": "CCCCN1CCNC1=S", "growth inhibition": "-0.85%"}
{"smiles": "CCOC(=O)C(CC(C)C)NC(=O)C(Cc1ccccc1)NC(=O)CNC(=O)OC(C)(C)C", "note": "(stereo not drawn) (Boc-Gly-Phe-Leu-OEt; configuration not given here)", "growth inhibition": "7.65%"}
{"smiles": "Cc1ccc(S(=O)(=O)Oc2c(Cl)c(Cl)c(Cl)c(Cl)c2Cl)cc1", "growth inhibition": "-9.5%"}
{"smiles": "CC1CC2C3(C1)CC(C(=O)OC3=O)C2(C)C", "note": "(stereo not given)", "growth inhibition": "-3.4%"}
{"smiles": "S=c1[nH]c(=S)c2[nH]cnc2[nH]1", "growth inhibition": "-7.4%"}
{"smiles": "COc1ccc2cc(C(C)C(O)c3cc(F)c(F)c(F)c3F)ccc2c1", "note": "(stereo not given)", "growth inhibition": "-21.1%"}
{"smiles": "C=CCNC(=O)c1ccc[n+](CC(=O)Nc2ccccc2)c1", "growth inhibition": "1%"}
